This is a sample that favours compounds with a hit; in the whole collection about 2.1% have one here.
D2 ag-1 – agonists of human D2 dopamine receptor. P14416. HEK293 T-REx D2 cells, calcium flux agonist mode. activation, % at 2 µM. 340,000 tested, 0.53% active. AID 485358;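 active = activation over 3 SD above normal in the single-dose calcium agonist read, cut at about 30% in these data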
Target sequence (P14416 whole entry, looked up): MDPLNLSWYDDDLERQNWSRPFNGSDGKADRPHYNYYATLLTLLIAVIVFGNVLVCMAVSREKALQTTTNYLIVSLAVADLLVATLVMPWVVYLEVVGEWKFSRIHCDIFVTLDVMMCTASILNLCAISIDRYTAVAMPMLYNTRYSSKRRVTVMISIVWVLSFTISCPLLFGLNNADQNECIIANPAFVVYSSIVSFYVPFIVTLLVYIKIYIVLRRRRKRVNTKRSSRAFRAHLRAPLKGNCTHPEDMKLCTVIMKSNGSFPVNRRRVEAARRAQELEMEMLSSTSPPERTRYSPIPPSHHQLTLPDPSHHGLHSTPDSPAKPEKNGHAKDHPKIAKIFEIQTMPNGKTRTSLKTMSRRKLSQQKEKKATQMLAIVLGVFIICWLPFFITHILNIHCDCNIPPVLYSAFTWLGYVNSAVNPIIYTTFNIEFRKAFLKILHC
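HEK293 Trex D2 cells, tetracycline-induced, o/n 30 C 5% CO2; no-wash Ca dye, RT 30–90 min; 10-cycle baseline, 23 nl cpd added, kinetic Ca read 180 s; agonist hits = positive Ca response.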
D2 PAM-1 – potentiates the human D2 dopamine receptor allosterically. P14416. DiscoveRx D2 beta-arrestin cells, luminescence, 90 min; 100% = 57 uM dopamine signal. potentiation, % (no concentration beside the values). 360,000 tested, 0.23% active. AID 624464; in the data active = potentiation above about 50%; inconclusive = mostly about 30% to 49%
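D2 cells co-treated with compound plus 50 nM dopamine (EC20) for 90 min at 37 deg C to detect potentiation. Beta-arrestin recruitment was read as enzyme-fragment luminescence after 1 h at ambient temperature. Full response was set by 57 uM dopamine.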
D2 PAM-2 – positively modulates the human D2 dopamine receptor allosterically | HEK293 T-REx D2, calcium flux, EC20 dopamine potentiation | potentiation, % at 10 µM | P14416 | 340,000 tested, 0.34% active;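 active = potentiation over 3 SD above the plate norm, cut at about 30% in these data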
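Primary screen. Calcium kinetics in induced HEK293 T-REx D2 cells: compound pre-addition 180 s, EC20 dopamine, 180 s more.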
D2 ag-2 – agonists of human D2 dopamine receptor (beta-arrestin) | DiscoveRx PathHunter D2 beta-arrestin, luminescence, 90 min; 100% = 57 uM dopamine signal | activation, % (test concentration not listed) | 360,000 tested, 0.084% active; in the data active = activation above about 40%; inconclusive = between about 15% and that limit
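Agonist mode: compounds alone added to overnight-plated D2 PathHunter cells for 90 min at 37 C, with 57 uM final dopamine (EC100) defining full response. Beta-arrestin recruitment detected by chemiluminescent reagent, read after 1 h at ambient temperature.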
LDHA inh – inhibitors of human lactate dehydrogenase A; P00338; purified LDHA, NADH/diaphorase-resazurin fluorescence; stronger effect = lower value; activity change, % (values are at about 110 or 230 µM); 480,000 tested, 0.15% active; AID 1347041; in the data active = activity change below about -30%; inconclusive = mostly about -25% to -30%
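Resorufin fluorescence (ex540/em590), read at 0 and 20 min after diaphorase/resazurin addition, reports the NADH left after a 5 min room-temperature reaction of 2 nM human LDH5 with 0.06 mM NADH and 0.2 mM pyruvate.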
D2 antagonist – D2 dopamine receptor (human) antagonism. HEK293 TREx D2 cells, calcium flux, dopamine EC80. P14416. inhibition, % at 10 µM. 340,000 tested, 2% active; in the data active = inhibition above about 30%; inactive = below that, where a call was filed
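Dopamine at EC80 is the agonist stimulus; test compounds precede it by 180 s. Calcium flux read kinetically in a force-coupled, inducible HEK293 T-REx D2 cell line.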
Large screens that a line does not name were inactive; ! = a repeat was not active.

Cc1cc2c(cc1[N+](=O)[O-])NC(CNC(C)C)CC2 (stereo not drawn)	D2 antagonist 65
O=C(/C=C/c1ccco1)NCCc1ccccc1	D2 antagonist 32
Cc1ccccc1-n1c(-c2cccnc2)n[nH]c1=S	none
COc1ccc(CN(C(=O)c2cc(=O)[nH]c3ccc(S(=O)(=O)N4CCOCC4)cc23)C2CC2)cc1	none (no result: D2 ag-1, D2 PAM-1, D2 PAM-2, D2 ag-2, D2 antagonist)
CC(C)=CC(=O)Nc1sc(C)c(C)c1C#N	none (no result: D2 ag-1, D2 PAM-1, D2 PAM-2, D2 ag-2, D2 antagonist)
O=C(O)c1cccnc1Sc1ccc(F)cc1	none (no result: D2 ag-1, D2 PAM-1, D2 PAM-2, D2 ag-2, D2 antagonist)
O=C(NCc1ccc(OC(F)F)cc1)C1CCN(S(=O)(=O)c2cccnc2)CC1	none (no result: D2 ag-1, D2 PAM-1, D2 PAM-2, D2 ag-2, D2 antagonist)
Cc1nc2ccccc2n1CCC(=O)O	none
N#Cc1c(N)sc(=S)c2c1CCN(Cc1ccccc1)C2	D2 antagonist 31.6 (no result: D2 PAM-1, D2 ag-2, LDHA inh)
CC1(C)C2CCC(C2)C1(C)NC(=O)CN1CCN(Cc2ccccc2)CC1 (stereo not drawn)	LDHA inh -40
O=C(NCCNC1CCCCC1)c1ccco1	none
O=C1c2ccc([N+](=O)[O-])cc2S(=O)(=O)N1Cc1ccccc1	D2 PAM-1 72.1, D2 ag-2 inconclusive
Cc1ccnc(SCc2ccc(C(=O)O)cc2)n1	none
CCCOc1ccc(C(N)C(=O)OCC)cc1 (stereo not drawn)	none (no result: D2 ag-1, D2 PAM-1, D2 PAM-2, D2 ag-2, D2 antagonist)
CC(=O)Nc1ccc(NC(=O)C(C)OC(=O)CCC2CCCC2)cc1 (stereo not drawn)	D2 antagonist 30.5
CCC1(c2ccccc2)C(=O)NCNC1=O	D2 antagonist 33
CCc1cccc(CC)c1-n1c(-c2cccnc2)n[nH]c1=S	D2 antagonist 66
O=C(O)CCC(=O)NNC(=O)CCC(=O)Nc1ccccc1	D2 antagonist 40
Cc1ccc2nc(CSc3nnc(-c4ccncc4)n3C)cc(=O)n2c1	D2 antagonist 71
CC1Oc2ccccc2C=C1/C=C1/SC(N2CCOCC2)=NC1=O (stereo not drawn)	D2 PAM-2 36
COc1cccc(/C=N/Nc2ccc(S(=O)(=O)O)cc2)c1O	none (no result: D2 ag-1, D2 PAM-2, D2 antagonist)
Cc1ccc(NC(=O)c2ccc(CSc3nccc(C)n3)cc2)cc1	D2 antagonist 31
COc1ccc(Cl)cc1NC(=O)Nc1ccc2c(c1)oc(=O)n2C	none (no result: D2 ag-1, D2 PAM-1, D2 PAM-2, D2 ag-2, D2 antagonist)
CCCCOc1ccc(CN2CCCCC2)cc1	D2 antagonist 52
O=C(O)Cn1cc(C(C(=O)O)N2CCN(Cc3ccncc3)CC2)c2ccccc21 (stereo not drawn)	none (no result: D2 ag-1, D2 PAM-1, D2 PAM-2, D2 ag-2, D2 antagonist)
O=C(CSc1nc2cc([N+](=O)[O-])ccc2o1)Nc1cccc(Cl)c1	none (no result: D2 ag-1, D2 PAM-1, D2 PAM-2, D2 ag-2, D2 antagonist)
CC1CCN(CCOCCSc2ccc(Cl)cc2)CC1	D2 antagonist 45
O=C(O)CCNC1CC1	none (no result: D2 ag-1, D2 PAM-1, D2 PAM-2, D2 ag-2, D2 antagonist)
Cc1oc(-c2ccc(Cl)cc2)cc1C(=O)NC1CCN(Cc2ccccc2)CC1	D2 antagonist 58
COc1cc2c(cc1OC)CN(Cc1ccc(C)cc1)CC2	D2 antagonist 56
COc1ccc(/C=N/NC(=O)CNC(=O)/C=C/c2ccccc2OC)cc1	none
CCc1ccccc1NC(=O)CN1CCN(C(=O)CN2C(=O)NC3(CCCCC3C)C2=O)CC1 (stereo not drawn)	none
COc1cccc(-c2nnc3sc(C4CCCCC4)nn23)c1	none
Cc1ccc(OCC(=O)c2c(N)n(C)c(=O)n(C)c2=O)c([N+](=O)[O-])n1	D2 antagonist 33
NC(=O)CSc1ccc(S(=O)(=O)N2CCCCC2)cn1	none
COCCn1c(Cc2ccccc2)nnc1SCC(=O)NC1CC1	D2 antagonist 32.2
CCCN1CCC(N(C)C(=O)Nc2ccc(F)cc2F)CC1	none (no result: D2 ag-1, D2 PAM-1, D2 PAM-2, D2 ag-2, D2 antagonist)

Screening data as filed in PubChem BioAssay.
